PubChem BioAssay (NCATS)
Results filed as inconclusive are left out. Calls of active or inactive are those of the source. Unless noted, the call rests on the fitted dose curve; in most records, active means well fitted curve in the direction sought with a large enough effect; inconclusive means small, poorly fitted or top-dose-only effect, or another doubt; inactive means no such curve, though single readings can be large; an effect the other way counts as inactive or inconclusive.

Tests used:
[1] = qHTS assay for small molecule antagonists of peroxisome proliferator-activated receptor delta signaling (AID 588535); details: HEK293T PPARd-UAS-bla, beta-lactamase FRET ratio, 18 h; 460 nm channel;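 further: cells co-treated with a PPAR-delta agonist as stimulator during compound exposure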
Procedure, shortened: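 Reporter: UAS-bla under PPAR-delta response element, HEK293T host. Medium: 2% charcoal/dextran FBS. Dosing: titration, 18 hrs, 37 C. Detection: CCF4, 2 hrs RT, 405 ex/460 and 530 em.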

[2] = target: Peroxisome proliferator-activated receptor gamma (Homo sapiens) (UniProt P37231); assay: qHTS assay for small molecule agonists of peroxisome proliferator-activated receptor gamma signaling (AID 588536; active means well fitted curve in the direction sought with a large enough effect in the signal ratio, with a control signal flat, not every such curve was filed as active; the % refers to the signal ratio;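 further: 0% = DMSO basal wells and 100% = rosiglitazone at 2 µM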); details: HEK293 PPARg-UAS-bla, beta-lactamase ratio, 16 h, percent of rosiglitazone response, DMSO as zero; series mostly up to 76.7 µM
Chain of Peroxisome proliferator-activated receptor gamma (Homo sapiens) (P37231 whole entry, looked up): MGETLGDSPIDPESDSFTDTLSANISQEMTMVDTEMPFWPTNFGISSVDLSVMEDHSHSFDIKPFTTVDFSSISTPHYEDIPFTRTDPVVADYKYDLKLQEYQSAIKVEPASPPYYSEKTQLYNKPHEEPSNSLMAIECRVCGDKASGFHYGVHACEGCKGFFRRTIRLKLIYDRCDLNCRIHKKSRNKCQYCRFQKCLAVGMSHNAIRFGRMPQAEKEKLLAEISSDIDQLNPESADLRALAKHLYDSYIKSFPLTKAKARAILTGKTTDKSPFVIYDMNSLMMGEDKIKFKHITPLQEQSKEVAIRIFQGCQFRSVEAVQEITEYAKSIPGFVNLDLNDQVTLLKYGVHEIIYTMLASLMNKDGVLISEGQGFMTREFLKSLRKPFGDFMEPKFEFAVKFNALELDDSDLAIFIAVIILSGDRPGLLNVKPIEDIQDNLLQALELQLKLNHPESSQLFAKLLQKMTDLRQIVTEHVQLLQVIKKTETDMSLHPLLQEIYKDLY
Procedure, shortened: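 GeneBLAzer PPAR-gamma-UAS-bla HEK293 cells in 1% charcoal/dextran-treated FBS medium were treated 16 h at 37 C with compounds. Beta-lactamase activity was read by CCF4 ratio (460/530 nm). Response was normalized to 2 uM rosiglitazone (100%) and DMSO, then Hill-fitted for EC50 and efficacy.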

[3] = target: Peroxisome proliferator-activated receptor gamma (Homo sapiens) (UniProt P37231); assay: qHTS assay for small molecule antagonists of peroxisome proliferator-activated receptor gamma signaling (AID 588537; active means well fitted inhibition curve with a large enough effect in the signal ratio, with a control signal flat, not every such curve was filed as active; the % refers to the signal ratio;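 further: reporter cells co-stimulated with 50 nM rosiglitazone agonist during compound treatment; % of control where 0% means no effect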); details: HEK293 PPARg-UAS-bla, beta-lactamase ratio, antagonist mode; series mostly up to 76.8 µM
Procedure, shortened: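 We seeded GeneBLAzer HEK293 reporter cells at 3000 per well, allowed 6-6.5 h attachment at 37 C, then co-treated with test compound titrations and 50 nM rosiglitazone overnight (16 h). Inhibition was quantified from 460/530 nm emission ratios.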

[4] = target: Vitamin D3 receptor (Homo sapiens) (UniProt P11473); assay: qHTS assay for small molecule agonists of vitamin D receptor signaling (AID 588543; calls by dose curve;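 further: 0% = DMSO basal and 100% = reference agonist control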); details: HEK293T VDR-UAS-bla, beta-lactamase ratio, 16 h; series mostly up to 76.8 µM
Chain of Vitamin D3 receptor (Homo sapiens) (P11473 whole entry, looked up): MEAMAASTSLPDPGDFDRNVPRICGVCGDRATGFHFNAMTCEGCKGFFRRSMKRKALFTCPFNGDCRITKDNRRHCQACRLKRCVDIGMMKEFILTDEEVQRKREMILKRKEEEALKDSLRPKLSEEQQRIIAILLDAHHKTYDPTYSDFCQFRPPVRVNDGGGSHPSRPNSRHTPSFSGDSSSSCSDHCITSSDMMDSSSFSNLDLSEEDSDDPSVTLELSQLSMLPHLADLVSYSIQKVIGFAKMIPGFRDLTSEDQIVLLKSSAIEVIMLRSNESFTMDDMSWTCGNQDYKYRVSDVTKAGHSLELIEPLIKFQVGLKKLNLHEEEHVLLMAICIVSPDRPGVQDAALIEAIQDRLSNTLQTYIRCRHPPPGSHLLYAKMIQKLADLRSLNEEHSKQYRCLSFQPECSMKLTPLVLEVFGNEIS
Procedure, shortened: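 VDR-UAS-bla HEK293T cells, 2000/well, 2% charcoal-stripped FBS; compound titration 16 h at 37 C; CCF4 beta-lactamase ratio read. Normalized to 50 nM 1-alpha,25-dihydroxyvitamin D3 (100%) and DMSO; Hill fit gives EC50, efficacy.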

[5] = qHTS assay for small molecule agonists of retinoid X receptor alpha signaling (AID 588544; calls by dose curve;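 on activation: 0% = DMSO basal wells and 100% = reference agonist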); details: HEK293T RXRa-UAS-bla, beta-lactamase reporter, 18 h; 530 nm emission
[6] = target: Retinoic acid receptor RXR-alpha (Homo sapiens) (UniProt P19793); assay: as above; details: HEK293T RXRa-UAS-bla, beta-lactamase reporter, 18 h; series mostly up to 76.7 µM
Chain of Retinoic acid receptor RXR-alpha (Homo sapiens) (P19793 whole entry, looked up): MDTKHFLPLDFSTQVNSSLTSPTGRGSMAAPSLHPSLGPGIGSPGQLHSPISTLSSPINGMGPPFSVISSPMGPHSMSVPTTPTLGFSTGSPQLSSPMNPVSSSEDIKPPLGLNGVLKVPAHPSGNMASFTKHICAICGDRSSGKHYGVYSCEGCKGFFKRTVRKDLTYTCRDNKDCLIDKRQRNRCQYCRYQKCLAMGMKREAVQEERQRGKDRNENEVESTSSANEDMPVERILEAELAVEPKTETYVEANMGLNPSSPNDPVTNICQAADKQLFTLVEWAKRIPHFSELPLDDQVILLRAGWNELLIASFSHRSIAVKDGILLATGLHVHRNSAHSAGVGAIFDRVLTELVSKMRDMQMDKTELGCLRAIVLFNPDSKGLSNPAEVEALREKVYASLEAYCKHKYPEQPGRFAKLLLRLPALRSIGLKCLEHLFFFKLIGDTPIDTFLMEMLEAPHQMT

[7] = qHTS assay for small molecule antagonists of retinoid X receptor alpha signaling (AID 588546; active means well fitted inhibition curve with a large enough effect in the signal ratio, with a control signal flat, not every such curve was filed as active; the % refers to the signal ratio;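 further: cells stimulated with 9-cis-retinoic acid as agonist; on the % scale 0 is the no-effect control and ±100 the full control effect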); details: HEK293T RXRa-UAS-bla, beta-lactamase ratio, antagonist mode; measured here: W530 green channel, cytotoxicity proxy
Procedure, shortened: (§1)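 Beta-lactamase reporter inhibition, read as CCF4 fluorescence ratio (ex 405, em 460/530 nm) after 2 h at RT. HEK293T UAS-bla cells, 2500/well, were stimulated with 9-cis-RA at 500 or 100 nM final alongside test compound for 18 h at 37 C.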

[8] = target: Retinoic acid receptor RXR-alpha (Homo sapiens) (UniProt P19793); assay: as above; details: HEK293T RXRa-UAS-bla, beta-lactamase ratio, antagonist mode
Procedure, shortened: as §1

[9] = qHTS assay for small molecule activators of the p53 signaling pathway (AID 651743; active means well fitted activation curve with a large enough effect in the signal ratio, not every such curve was filed as active; the % refers to the signal ratio; further: % of control where 0% means no effect); details: HCT-116 p53RE-bla, beta-lactamase FRET ratio, 16 h; activation: stronger effect = higher value
Procedure, shortened: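 Cell-based beta-lactamase reporter (p53 response elements, HCT-116 background). After a 5-hour preincubation, cells received compound for 16 hours at 37 C; substrate development ran 2 hours at room temperature.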

[10] = qHTS assay for environmental chemicals that activate the Aryl hydrocarbon Receptor (AhR) signaling pathway (AID 651777); details: 1A2-DRE human hepatoma cells, luciferase, 24 h; activation: stronger effect = higher value; further: nearly all actives have a fitted effect of over 15% in size; further: potency means the concentration at half of the fitted maximal effect; on activation: % of control where 0% means no effect
Procedure, shortened: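 Concentration–response screening used 1,200 1A2-DRE cells per well, 24 hr compound exposure (37 C, 5% CO2), and One-Glo luminescence as the AhR-driven CYP1A2 reporter signal.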

[11] = target: Peroxisome proliferator-activated receptor alpha (Homo sapiens) (UniProt Q07869); assay: qHTS assay for small molecule agonists of the peroxisome proliferator-activated receptor alpha (PPARalpha) signaling pathway (AID 651778); details: PathHunter PPARalpha complementation, chemiluminescence, 6 h; max response: stronger effect = higher value; further: % of control where 0% means no effect
Chain of Peroxisome proliferator-activated receptor alpha (Homo sapiens) (Q07869 whole entry, looked up): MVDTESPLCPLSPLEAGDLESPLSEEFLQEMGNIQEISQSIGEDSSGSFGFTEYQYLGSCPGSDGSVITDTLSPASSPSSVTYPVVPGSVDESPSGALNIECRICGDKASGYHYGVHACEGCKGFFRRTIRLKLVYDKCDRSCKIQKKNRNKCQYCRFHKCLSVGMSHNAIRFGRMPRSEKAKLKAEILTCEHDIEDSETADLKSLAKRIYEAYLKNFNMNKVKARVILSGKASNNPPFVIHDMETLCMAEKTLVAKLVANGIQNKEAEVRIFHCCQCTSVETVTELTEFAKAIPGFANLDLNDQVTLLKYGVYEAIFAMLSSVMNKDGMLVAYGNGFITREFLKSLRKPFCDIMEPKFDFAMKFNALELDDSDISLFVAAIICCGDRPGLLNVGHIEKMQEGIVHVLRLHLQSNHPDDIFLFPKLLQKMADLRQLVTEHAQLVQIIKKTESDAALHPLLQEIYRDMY
Procedure, shortened: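 Cells plated at 2,000/well and held overnight at 37 C, 5% CO2, then compound added by pin tool for 6 hr; after PathHunter detection reagent and 60 min at room temperature, chemiluminescence from enzyme complementation was read.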

[12] = qHTS assay for small molecule agonists of the antioxidant response element (ARE) signaling pathway measured by Nrf2-dependant transcriptional activity (AID 720636; active means well fitted curve in the direction sought with a large enough effect in the repeat runs; an effect the other way counts as inactive or inconclusive;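 further: HepG2 cells with an ARE-driven luciferase reporter; % of control where 0% means no effect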); details: ARE-luc HepG2, Nrf2 luciferase reporter, 16 h; series mostly up to 92.4 µM
Procedure, shortened: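 Attachment 6 hr at 37 C, then compound versus DMSO vehicle for 16 hr in ARE-luc HepG2 cells (1% dialyzed FBS); luminescence recorded 30 min after ONE-Glo addition at room temperature.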

[13] = qHTS assay for small molecule agonists of the antioxidant response element (ARE) signaling pathway measured by Nrf2-dependant transcriptional activity - cell viability counter screen (AID 720653; active means well fitted curve in the direction sought with a large enough effect in the repeat runs; an effect the other way counts as inactive or inconclusive; further: on the % scale 0 is the no-effect control and ±100 the full control effect); details: ARE-bla HepG2 viability, CellTiter-Glo ATP luminescence, 16 h; max response: stronger effect = lower value
Procedure, shortened: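 ARE-bla HepG2 cells (2,000/well) rested 5 hrs at 37C/5% CO2, then exposed to compounds in DMSO for 16 hrs. Viability was read in the same wells as intracellular ATP by luminescence, 30 min at room temperature after reagent addition.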

[14] = qHTS assay for cell viability of HEK293 cells (AID 743288); details: ATP luminescence (CellTiter-Glo), 18 h; max response: stronger effect = lower value; further: nearly all actives have a fitted effect of over 50% in size; further: potency means the concentration at half of the fitted maximal effect; on max response: on the % scale 0 is the no-effect control and ±100 the full control effect
Procedure, shortened: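 Parental HEK293 cells, 2,000 per well, preincubated at least 5 h at 37 C, then exposed to compounds in DMSO for 18 h at 37 C. Viability by CellTiter-Glo ATP luminescence after 30 min at room temperature.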

[15] = qHTS assay for cell viability of the p53RE-bla HCT-116 cell line (AID 743292); details: p53RE-bla HCT-116 viability, ATP luminescence, 16 h; series mostly up to 95 µM; further: nearly all actives have a fitted effect of over 55% in size; further: potency means the concentration at half of the fitted maximal effect
Procedure, shortened: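 Compound-exposed HCT-116 (p53RE-bla) cells, 4,000 per well, were kept 16 h at 37 C following a 5 h preincubation. Cell number was estimated from total ATP by CellTiter-Glo luminescence read after 30 min at room temperature.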

[16] = target: Nuclear receptor subfamily 1 group I member 2 (Rattus norvegicus) (UniProt Q9R1A7); assay: qHTS assay for small molecule activators of the rat pregnane X receptor (rPXR) signaling pathway (AID 651751; call rule not given here; further: 0% is about no effect); details: rPXR reporter cells, luciferase (One-Glo), 24 h
Chain of Nuclear receptor subfamily 1 group I member 2 (Rattus norvegicus) (Q9R1A7 whole entry, looked up): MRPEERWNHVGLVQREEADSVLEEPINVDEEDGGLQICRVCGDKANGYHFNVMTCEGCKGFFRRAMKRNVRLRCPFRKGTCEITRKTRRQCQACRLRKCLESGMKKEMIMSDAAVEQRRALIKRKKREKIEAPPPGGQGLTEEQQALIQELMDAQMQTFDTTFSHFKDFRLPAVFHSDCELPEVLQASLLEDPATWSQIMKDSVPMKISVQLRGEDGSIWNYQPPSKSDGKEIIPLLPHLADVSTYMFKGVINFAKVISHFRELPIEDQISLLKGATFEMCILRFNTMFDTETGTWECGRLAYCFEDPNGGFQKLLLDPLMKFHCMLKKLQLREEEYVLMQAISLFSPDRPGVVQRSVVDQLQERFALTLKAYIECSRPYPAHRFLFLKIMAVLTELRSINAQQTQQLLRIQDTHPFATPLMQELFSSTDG

[17] = qHTS assay for small molecule activators of the human pregnane X receptor (PXR) signaling pathway (AID 720659; call rule not given here; further: 0% is about no effect); details: DPX-2 HepG2 CYP3A4-luciferase, 24 h; series mostly up to 92.3 µM
[18] = target: Glucocorticoid receptor (Homo sapiens) (UniProt P04150); assay: qHTS assay for small molecule agonists of glucocorticoid receptor signaling (AID 588532; active means well fitted curve in the direction sought with a large enough effect in the signal ratio, with a control signal flat; the % refers to the signal ratio;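 further: 100% = dexamethasone at 0.1 µM and 0% = DMSO only wells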); details: HeLa MMTV-bla, beta-lactamase ratio, agonist, 18 h; stronger effect = higher value; percent of dexamethasone control, DMSO zero
Chain of Glucocorticoid receptor (Homo sapiens) (P04150 whole entry, looked up): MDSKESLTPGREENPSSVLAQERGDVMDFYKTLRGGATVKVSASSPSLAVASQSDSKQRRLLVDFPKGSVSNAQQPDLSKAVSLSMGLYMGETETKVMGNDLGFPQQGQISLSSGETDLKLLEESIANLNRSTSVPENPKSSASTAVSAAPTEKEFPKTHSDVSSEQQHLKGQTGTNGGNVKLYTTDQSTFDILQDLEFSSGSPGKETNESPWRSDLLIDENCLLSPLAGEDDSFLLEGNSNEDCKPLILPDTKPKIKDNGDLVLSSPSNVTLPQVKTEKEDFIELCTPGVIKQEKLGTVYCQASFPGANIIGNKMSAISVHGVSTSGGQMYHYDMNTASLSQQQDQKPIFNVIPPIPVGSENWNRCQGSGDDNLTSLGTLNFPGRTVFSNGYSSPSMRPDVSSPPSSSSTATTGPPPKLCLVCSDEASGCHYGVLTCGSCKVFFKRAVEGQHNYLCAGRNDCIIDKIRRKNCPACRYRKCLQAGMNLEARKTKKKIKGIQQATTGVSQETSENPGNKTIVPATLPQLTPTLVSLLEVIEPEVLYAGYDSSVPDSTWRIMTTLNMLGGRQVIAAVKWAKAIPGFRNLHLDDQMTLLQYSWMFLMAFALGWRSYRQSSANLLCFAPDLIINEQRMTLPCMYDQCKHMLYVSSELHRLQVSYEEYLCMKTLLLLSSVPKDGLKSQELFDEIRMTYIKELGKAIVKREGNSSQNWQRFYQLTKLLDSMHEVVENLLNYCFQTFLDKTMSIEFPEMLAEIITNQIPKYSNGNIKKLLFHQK
Procedure, shortened: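 MMTV-bla HeLa, beta-lactamase reporter; medium with 1% charcoal/dextran-stripped FBS; cpds up to 92 uM, 18 h, 37 C; CCF4 readout 460/530 nm; Hill fit → EC50, efficacy vs 0.1 uM dexamethasone = 100%.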

[19] = target: Vitamin D3 receptor (Homo sapiens) (UniProt P11473); assay: qHTS assay for small molecule antagonists of vitamin D receptor signaling (AID 588541; calls by dose curve;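 further: receptor activated by calcitriol during compound treatment; on the % scale 0 is the no-effect control and ±100 the full control effect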); details: HEK293T VDR-UAS-bla, beta-lactamase ratio, antagonist mode; series mostly up to 76.7 µM
Procedure, shortened: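 VDR-UAS-bla HEK293T cells (2000/well, 2% charcoal-stripped FBS) were treated with titrated compounds plus 1-alpha,25-dihydroxyvitamin D3 (50 nM or 3 nM final) for 16 h at 37 C. CCF4 beta-lactamase fluorescence was read; Hill fits gave IC50.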

[20] = target: Thyroid hormone receptor beta (Homo sapiens) (UniProt P10828); assay: qHTS assay for small molecule agonists of thyroid hormone receptor beta signaling (AID 588545; calls by dose curve); details: TR-UAS-bla GripTite HEK 293, beta-lactamase ratio, agonist mode, 18 h; series mostly up to 76.7 µM
Chain of Thyroid hormone receptor beta (Homo sapiens) (P10828 whole entry, looked up): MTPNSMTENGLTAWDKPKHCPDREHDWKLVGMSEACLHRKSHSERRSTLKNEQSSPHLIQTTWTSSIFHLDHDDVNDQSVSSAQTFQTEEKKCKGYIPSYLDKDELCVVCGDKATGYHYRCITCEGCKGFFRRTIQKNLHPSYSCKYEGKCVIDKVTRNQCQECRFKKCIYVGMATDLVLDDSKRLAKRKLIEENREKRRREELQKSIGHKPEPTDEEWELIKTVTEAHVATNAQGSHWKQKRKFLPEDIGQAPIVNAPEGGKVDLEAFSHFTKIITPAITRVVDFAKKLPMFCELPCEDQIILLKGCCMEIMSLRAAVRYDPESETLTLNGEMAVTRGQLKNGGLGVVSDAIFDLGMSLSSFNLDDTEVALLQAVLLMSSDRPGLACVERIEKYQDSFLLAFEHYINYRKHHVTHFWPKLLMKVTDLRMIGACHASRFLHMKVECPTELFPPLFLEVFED
Procedure, shortened: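 Cells (2500/well) were seeded, incubated 4 hrs at 37 C, dosed with a compound series, incubated 18 hrs, loaded with CCF4 dye for 2 hrs at RT, then read for fluorescence. Data were scaled between DMSO (0%) and 10 nM T3 (100%).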

O=C(Cl)c1cccc(C(=O)Cl)c1
inactive: outcome [2] | Potency [3] | outcome [4] | Potency [6] | max response [8] -13.1% | activation [9] -3.51% | activation [10] -0.235% | max response [11] -0.213% | Potency [12] | max response [13] 5.28% | max response [14] -6.55% | Potency [15] | max response [16] -0.886% | outcome [17]
-7.46%: max response [5]
-11.7%: max response [1]
-3.89%: max response [7]

COC(=O)c1ccc(I)cc1S(=O)(=O)NC(=O)Nc1nc(C)nc(OC)n1
-4.15%: max response [7]
-6.12%: max response [5]
inactive: activation [18] 7.01% | outcome [2] | Potency [3] | Potency [19] | outcome [4] | Potency [6] | Potency [20] | activation [9] -2.48% | activation [10] 2.67% | max response [11] -0.424% | Potency [12] | max response [13] -4.44% | max response [14] -13.7% | max response [16] 3.28% | outcome [17]

COCCOCCOCCO
7.14%: max response [1]
-11.8%: max response [5]
-2.04%: max response [7]
inactive: activation [18] 2.13% | outcome [4] | Potency [6] | max response [8] 3.15% | activation [9] 13.1% | activation [10] -0.0316% | max response [11] 0.508% | Potency [12] | max response [13] -1.82% | max response [14] -7% | Potency [15] | max response [16] 1.8% | outcome [17]

Cc1cc(Cc2cc(C)cc(C(C)(C)C)c2O)c(O)c(C(C)(C)C)c1
inactive: activation [18] 20.3% | activation [10] -12.4% | Potency [12]
active: Potency [14] 50.1 µM

CCCCC(CC)CN1C(=O)C2C3C=CC(C3)C2C1=O (centres undefined)
8.85%: max response [7]
inactive: activation [18] -12.6% | outcome [2] | Potency [3] | Potency [19] | Potency [20] | max response [8] -2.63% | activation [9] -2.19% | activation [10] -3.03% | max response [11] 7.9% | Potency [12] | max response [13] 8.11% | max response [14] -5.32%

O=C(O)c1cc(O)c2ccccc2c1O
active: Potency [10] 14.1 µM
inactive: activation [18] -13.3% | Potency [20] | max response [11] -7.87% | max response [16] 5.84%

CC[C@H](C)C1O[C@]2(C=C[C@@H]1C)C[C@@H]1C[C@@H](C/C=C(\C)[C@@H](O[C@H]3C[C@H](OC)[C@@H](O[C@H]4C[C@H](OC)[C@H](NC(C)=O)[C@H](C)O4)[C@H](C)O3)[C@@H](C)/C=C/C=C3\CO[C@@H]4[C@H](O)C(C)=C[C@@H](C(=O)O1)[C@]34O)O2 (some centres undefined)
active: Potency [14] 44.7 µM | Potency [15] 14.1 µM
inactive: activation [18] -14.6% | activation [10] -11.2% | max response [11] 6.61% | Potency [12] | outcome [17]

CCCCCCCCCCCCCCN(C)C
inactive: activation [18] 12.5% | outcome [2] | Potency [19] | outcome [4] | Potency [6] | Potency [20] | max response [8] -14.8% | activation [9] 5.52% | activation [10] 1.73% | max response [11] -1.88% | Potency [12] | max response [13] -6.77% | max response [14] -20.2% | Potency [15] | max response [16] -1.42% | outcome [17]
-17%: max response [5]
-0.764%: max response [7]

O=C(c1ccccc1)c1ccc(O)c(O)c1O
-6.52%: max response [7]
45.6%: max response [1]
inactive: activation [18] -16.3% | Potency [19] | outcome [4] | Potency [6] | Potency [20] | max response [8] -13.1% | activation [9] -1.01% | activation [10] 3.3% | max response [11] -4.07% | Potency [12] | max response [14] -12.1% | Potency [15] | max response [16] -0.206% | outcome [17]
27%: max response [5]
